Screening results: PubChem BioAssay, National Center for Advancing Translational Sciences (NCATS)
G9a inh = inhibitors of human histone lysine methyltransferase G9a; Q96KQ7; G9a H3K9 monomethylation, AlphaScreen, 2 h; Potency, µM (highest dose often 102 µM), inactives show at the highest dose activity, negative = inhibition, hits mostly inhibitors; 350,000 compounds, 8.8% hits; note: potency is the fitted concentration of half-maximal effect; % is set by controls: 0 for no effect and ±100 for the full control effect; nearly all actives have a fitted effect of over 75% in size
Target sequence (Q96KQ7 913-1193 limits assumed): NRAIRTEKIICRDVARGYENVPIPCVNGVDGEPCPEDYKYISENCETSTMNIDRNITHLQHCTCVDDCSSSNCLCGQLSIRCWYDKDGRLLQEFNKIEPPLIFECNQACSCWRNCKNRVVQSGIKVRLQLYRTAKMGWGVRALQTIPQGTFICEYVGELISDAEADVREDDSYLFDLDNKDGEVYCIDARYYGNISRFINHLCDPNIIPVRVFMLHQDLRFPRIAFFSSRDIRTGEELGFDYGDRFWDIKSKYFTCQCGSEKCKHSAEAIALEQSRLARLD
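Chemiluminescent proximity detection of H3K9 monomethylation, read after 10 min bead incubation in the dark. Reaction: 20 nM G9a, 500 nM biotin-H3K9 peptide, 20 uM SAM cofactor, 2 h, room temperature, following 15 min enzyme-compound preincubation.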
JMJD2A Tudor = inhibitors of human JMJD2A Tudor domain | 390,000 compounds, 4.4% hits | Potency, µM (highest dose often 114 µM), for inactives: at the top dose activity change, negative = inhibition, most hits filed as inhibitors | O75164 | AlphaScreen JMJD2A-Tudor / H3K4me3 peptide binding; note: potency is the fitted concentration of half-maximal effect; % is set by controls: 0 for no effect and ±100 for the full control effect; nearly all actives have a fitted effect of over 50% in size
HP1b chromo inh = inhibitors of HP1-beta chromodomain binding to methylated histone tails; P83916; 390,000 compounds, 0.56% hits; Potency, µM (series often up to 114 µM), inactives show top-dose activity change, negative = inhibition, usual class: inhibitors; AlphaScreen HP1-beta / biotin-H3K9me3 peptide binding; note: potency is the fitted concentration of half-maximal effect; nearly all actives have a fitted effect of over 70% in size
Target sequence (P83916 whole entry, looked up): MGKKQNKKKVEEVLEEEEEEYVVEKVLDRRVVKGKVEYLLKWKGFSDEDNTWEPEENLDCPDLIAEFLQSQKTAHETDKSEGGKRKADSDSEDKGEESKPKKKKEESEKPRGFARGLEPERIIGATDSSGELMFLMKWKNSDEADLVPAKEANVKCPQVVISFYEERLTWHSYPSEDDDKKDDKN
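HP1-beta protein (50 nM final) preincubated 30 min at room temperature with biotinylated H3(1-18)K9me3 peptide (50 nM) in PBS pH 7.4, 0.01% Tween-20, then compound added for 30 min. AlphaScreen streptavidin donor/nickel chelate acceptor beads (10 ug/mL final), 30 min dark, luminescence read.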
PI5P4Ka inh = PI5P4K alpha (human) kinase inhibition | PI5P4Kalpha enzyme, ADP-Glo luminescence, 60 min; hits give low values | AID 652105 | 330,000 compounds, 1.2% hits | max response, %; active = max response of -50% or lower; inconclusive = between -30% and -50%; inactive = -30% or higher; note: value at the top dose of about 77 µM; % is set by controls: 0 for no effect and ±100 for the full control effect
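Controls without substrate or without enzyme flank wells where PI5P4Kalpha converts substrate using 5 microM ATP (final). Incubation lasts 60 minutes at room temperature; ADP formed is read by ADP-Glo luminescence.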
BAZ2B block = blocks human BAZ2B. Q9UIF8. AlphaScreen BAZ2B-H3K14Ac peptide displacement. Potency, µM (titrated, usually from 114 µM), for the others: at the highest dose activity change, negative = inhibition, most hits filed as inhibitors. 360,000 compounds, 4.4% hits. AID 504333; note: potency is the fitted concentration of half-maximal effect; % is set by controls: 0 for no effect and ±100 for the full control effect; nearly all actives have a fitted effect of over 60% in size
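Inhibition is scored as reduced AlphaScreen emission. The BAZ2B/b-H3(5-23)K14Ac complex (50 nM each) in PBS pH 7.4, 0.01% Tween-20 meets compound (up to 110 uM) for 30 min at RT before bead addition.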
PLK1 PBD block = PLK1 (human) polo-box domain binding inhibition; P53350; Potency, µM, inactives show max response, negative = inhibition, actives largely listed as inhibitors; 360,000 compounds, 2.8% hits; Plk1 PBD binding of FITC phosphopeptide, fluorescence polarization; note: potency is the fitted concentration of half-maximal effect; series mostly up to about 57 µM; % is set by controls: 0 for no effect and ±100 for the full control effect; nearly all actives have a fitted effect of over 65% in size
* marks the source's active call; other numbers are inactive results; ? = inconclusive; . = no result given; ! = not confirmed by another sample; [ ] = another dose, or the depositor's remark. In the library only some 12% were active in any assay of this set; here they are far more common. Unless noted, calls come from the whole dose curve; as a rule, active = well fitted curve in the direction sought with a large enough effect; inconclusive = small, poorly fitted or top-dose-only effect, or another doubt; inactive = no such curve, though single readings can be large; an effect the other way counts as inactive or inconclusive.

SMILES	G9a inh	JMJD2A Tudor	HP1b chromo inh	PI5P4Ka inh	BAZ2B block	PLK1 PBD block
O=C(NCCCn1ccnc1)C(=O)NCC1OCCCN1S(=O)(=O)c1ccccc1 (centres undefined)	16.7%[59 µM]	-9.2%	12.1%	-7.1	14.1µM*	-10.7%
NC(=O)c1ncn([C@@H]2O[C@H](CO)[C@@H](O)[C@H]2O)c1O	25.1µM*!	-18.7%	31.7%	0.5	-16.5%	-9.8%
O=c1[nH]c(CN2CCc3ccccc3C2)nc2ccccc12	?	-26.2%	33.6%	.	-4.7%	-11.1%
O=C(/C=C/c1ccc(Br)o1)NC(c1ccccc1)c1ccccc1	17.8µM*	?	?	-1.1	-37.0%	?
CCc1ccc(OC(C)c2nnc(SCC(=O)Nc3ncccc3C)n2C)cc1 (centres undefined)	11.2µM*	?	18.9%	2.5	-25.5%	-17.7%
Cc1ccc(NC(=O)c2ccc3c(O)c(S(=O)(=O)c4ccccc4)c(=O)[nH]c3c2)cc1Cl	-47.7%[59 µM]	-16.8%	15.2%	.	?	.
O=C(c1ccc2c(c1)OCO2)c1cn(Cc2ccc(Cl)cc2)c2ccc(F)cc2c1=O	-4.9%[59 µM]	-25.9%	14.8%	.	-23.9%	.
Nc1nc(-c2ccc(Br)cc2)cs1	?	79.4µM*	-12.9%	6.6	50.1µM*	-17.5%
CCCCn1c(NC(=S)Nc2ccccc2)nc2ccccc21	0.7%[59 µM]	39.8µM*	?	24.6	7.94µM*	-16.4%
c1ccc(-[n+]2nc(Nc3cccc4ccccc34)sc2-c2c3ccccc3cc3ccccc23)cc1	25.8%[2.33 µM]	2.51µM*	?	-16.2	3.55µM*	-6.6%
Cc1cc(C2=NNC(=NCCc3ccccc3)SC2)c(C)n1-c1c(C)n(C)n(-c2ccccc2)c1=O	-11.3%[59 µM]	-9.5%	-6.6%	-0.8	-8.6%	-16.8%
CC(C)NC(=O)COC(=O)CNC(=O)C1CCCCC1	.	-10.8%[57.1 µM]	10.2%[57 µM]	.	.	.
O=c1cc(-c2ccccc2)n2c(SCc3ccccc3Cl)nnc2[nH]1	-40.6%[59 µM]	-10.4%	40.3%	.	0.8%	.
COc1cc2c(cc1OC)C(COc1ccc3c(C)cc(=O)oc3c1)N(C(=O)c1cccc(C)c1)CC2 (centres undefined)	-3.4%[59 µM]	-11.9%	19.3%	.	0.6%	.
Cc1ccccc1Cn1cc(NC(=O)CCCn2nc([N+](=O)[O-])cc2C)cn1	0.0%	-2.1%	35.8%	1.1	-22.9%	-7.2%
Nc1sccc1C(=O)NC1CC1	.	.	.	-13.1	.	?
O=C(O)C1C2C=CC(C3CC23)C1C(=O)O (centres undefined)	-5.8%[59 µM]	-19.2%	4.5%	.	8.5%	-5.5%
CCOc1ccc(/C=N/N(C)c2ccccc2)cc1OC	50.1µM*	44.7µM*	?	-4.7	31.6µM*	1.3%
CCC(=NNC(=O)c1ccc2c(c1)nc(C)n2CC)c1cc(F)ccc1O	.	-27.1%	17.4%	-1.0	.	14.9%
S=C(Cc1ccc(-c2ccccc2)cc1)N1CCOCC1	.	-9.6%	22.5%	1.7	.	-3.6%
CCCCNc1c(-c2ccc(OC)c(SC3CCCCC3)c2)nc2cc(C)ccn12	14.0%[2.33 µM]	56.2µM*	-14.9%	-0.4	?	-11.2%
CCOc1ccc(N(CC)C(=O)COc2cc(=O)n(CC)c3ccccc23)cc1	-25.2%[59 µM]	-32.8%[57.1 µM]	-16.3%	0.1	-13.0%	26.7µM*
CCOC(=O)Cc1cnc(NC(=O)CSc2nc(C(C)C)cc(=O)[nH]2)s1	20.5%	-8.0%	6.5%	7.6	?	-5.9%
Cc1ccccc1-n1sc2cc(F)ccc2c1=O	-112.7%	4.47µM*	15.8µM*	-88.1*	4.47µM*	1.19µM*
